A short description of experiment [1]: NCI Yeast Anticancer Drug Screen. Data for the rad50 strain (AID 155).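 Also: 0% = growth of vehicle-only cultures of the same strain.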 The conditions noted are these: S. cerevisiae rad50 strain growth inhibition, active compounds read high. An outline of the steps:
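Compounds were tested on a yeast strain with an engineered DNA damage repair alteration; the reported value is growth inhibition normalised to vehicle treatment.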

Experiment [2] is described as follows: NCI Yeast Anticancer Drug Screen. Data for the mec2-1 strain (AID 157). Particulars: S. cerevisiae mec2-1 strain, active compounds read high. The essentials:
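Mutant yeast (mec2-1) grown with compound; growth inhibition relative to vehicle control reported.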

The nature of experiment [3]: NCI Yeast Anticancer Drug Screen. Data for the sgs1 mgt1 strain (AID 161).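 Also: 0% = growth of cultures given vehicle only.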 The conditions noted are these: S. cerevisiae sgs1 mgt1 strain, active compounds read high. An outline of the steps:
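Yeast cells carrying a defined DNA-repair defect were exposed to test compounds. Growth inhibition was measured relative to vehicle-treated controls.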

A short description of experiment [4]: NCI Yeast Anticancer Drug Screen. Data for the cln2 rad14 strain (AID 165).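 Also: 0% = growth equal to vehicle treated cultures.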 Particulars: S. cerevisiae cln2 rad14 strain, active compounds read high. An outline of the steps:
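Readout is yeast growth inhibition versus vehicle-treated controls, using a strain with cln2 and rad14 alterations exposed to compound.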

Experiment [5] can be described thus: NCI Yeast Anticancer Drug Screen. Data for the bub3 strain (AID 167). Particulars: S. cerevisiae bub3 mutant strain, active compounds read high. The essentials:
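Growth of a checkpoint-deficient yeast mutant is measured after compound exposure. Values represent inhibition relative to vehicle.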

A short description of experiment [6]: NCI Yeast Anticancer Drug Screen. Data for the mlh1 rad18 strain (AID 175). Particulars: S. cerevisiae mlh1 rad18 strain growth inhibition, active compounds read high. The essentials:
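Genetically defined yeast (DNA repair-deficient) exposed to compounds; growth inhibition determined relative to vehicle.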

Where [7] appears, read: at 5.0 µM (retest, dose inferred, filed as 0.5).
[8] abbreviates: at 50.0 µM (retest, dose inferred, filed as 5.0).

This is part of a sample that, as a whole, favours compounds with a hit. Of some 79,000 tested, about 15% had one in any assay. Values without a mark were called inactive. Active and inactive are the calls of the source. Rule as the data show it: active = growth inhibition above about 70%; inactive = the rest.

In the case of `Cc1nn(C)c2ccc3ccccc3c(=O)c12`, the growth inhibition in experiment [1] (setting [7]) is 9%; in experiment [1] (setting [8]), 66%; in experiment [1] (at 50.0 µM), 88.5% (active); in experiment [2] (setting [7]) it was -1%; in experiment [2] (setting [8]), 44%; in experiment [2] (at 50.0 µM), 45%. The growth inhibition in experiment [3] (setting [7]) is 2%; in experiment [3] (setting [8]), 50%; in experiment [3] (at 50.0 µM) it was 42.6%; in experiment [4] (setting [7]), 18%; in experiment [4] (setting [8]) it was 47%; in experiment [4] (at 50.0 µM) it was 29.4%. For the same compound, the growth inhibition in experiment [5] (setting [7]) was -6%; in experiment [5] (setting [8]) it was 26%; in experiment [5] (at 50.0 µM), 32.6%; in experiment [6] (setting [7]), 11%; in experiment [6] (setting [8]), 81% (active); in experiment [6] (at 50.0 µM), 76% (active).
Consider `Nc1nnc2nc(CC(=O)c3ccc([N+](=O)[O-])cc3)c(CC(=O)c3ccc([N+](=O)[O-])cc3)nn12`, for which the growth inhibition is 6% in experiment [1] (setting [7]); -3% in experiment [1] (setting [8]); 3.7% in experiment [1] (at 50.0 µM); 15% in experiment [2] (setting [7]); 15% in experiment [2] (setting [8]); 19.2% in experiment [2] (at 50.0 µM). Also, the growth inhibition in experiment [3] (setting [7]) was 6%; in experiment [3] (setting [8]), 2%; in experiment [3] (at 50.0 µM) it was 11.8%; in experiment [4] (setting [7]), 4%; in experiment [4] (setting [8]), 4%; in experiment [4] (at 50.0 µM) it was 43.1%. For the same compound, the growth inhibition was 6% in experiment [5] (setting [7]); 1% in experiment [5] (setting [8]); 0.8% in experiment [5] (at 50.0 µM); 4% in experiment [6] (setting [7]); 26% in experiment [6] (setting [8]); 3.05% in experiment [6] (at 50.0 µM).
Consider `CCOC(=O)c1c(O)c(C)c(=O)n2c1[nH]c1cc(C)c(C)cc12`, for which the growth inhibition is -1% in experiment [1] (setting [7]); 12% in experiment [1] (setting [8]); -6.75% in experiment [1] (at 50.0 µM); 10% in experiment [2] (setting [7]); 33% in experiment [2] (setting [8]); -6.85% in experiment [2] (at 50.0 µM). The growth inhibition was 12% in experiment [3] (setting [7]); 29% in experiment [3] (setting [8]); -6.5% in experiment [3] (at 50.0 µM); -4% in experiment [4] (setting [7]); 2% in experiment [4] (setting [8]); -21.3% in experiment [4] (at 50.0 µM). Moreover, the growth inhibition was -6% in experiment [5] (setting [7]); 14% in experiment [5] (setting [8]); -43.9% in experiment [5] (at 50.0 µM); -4% in experiment [6] (setting [7]); 38% in experiment [6] (setting [8]); -10.6% in experiment [6] (at 50.0 µM).
Take `C=C1OC(=O)C(=O)N1CC(=O)O`: the growth inhibition in experiment [1] (setting [7]) was -156%; in experiment [1] (setting [8]), -170%; in experiment [1] (at 50.0 µM) it was -1.35%; in experiment [2] (setting [7]), -50%; in experiment [2] (setting [8]), -54%; in experiment [2] (at 50.0 µM), 5.4%. In addition, the growth inhibition in experiment [3] (setting [7]) was -61%; in experiment [3] (setting [8]), -70%; in experiment [3] (at 50.0 µM), -5.5%; in experiment [4] (setting [7]), -54%; in experiment [4] (setting [8]), -69%; in experiment [4] (at 50.0 µM), 44.9%. For the same compound, the growth inhibition is -70% in experiment [5] (setting [7]); -82% in experiment [5] (setting [8]); -6.45% in experiment [5] (at 50.0 µM); -139% in experiment [6] (setting [7]); -119% in experiment [6] (setting [8]); 4.05% in experiment [6] (at 50.0 µM).
As to `CC(NC(=O)C(Cc1ccccc1)NC(=O)c1ccc[n+](Cc2ccccc2)c1)C(N)=O` (configuration not stated), the growth inhibition in experiment [1] (setting [7]) is 0%; in experiment [1] (setting [8]) it was -5%; in experiment [1] (at 50.0 µM), 0.65%; in experiment [2] (setting [7]) it was 0%; in experiment [2] (setting [8]), -2%; in experiment [2] (at 50.0 µM) it was -3.05%. The growth inhibition in experiment [3] (setting [7]) is -1%; in experiment [3] (setting [8]) it was 3%; in experiment [3] (at 50.0 µM), -9.9%; in experiment [4] (setting [7]), 0%; in experiment [4] (setting [8]) it was -1%; in experiment [4] (at 50.0 µM) it was -4.7%. The growth inhibition in experiment [5] (setting [7]) was 1%; in experiment [5] (setting [8]), -11%; in experiment [5] (at 50.0 µM), -1.9%; in experiment [6] (setting [7]), -1%; in experiment [6] (setting [8]), -2%; in experiment [6] (at 50.0 µM), 28.1%.
`N=C(N)SCc1cc(Cl)cc(Cl)c1O`: the growth inhibition in experiment [1] (setting [7]) is 8%; in experiment [1] (setting [8]), 20%; in experiment [1] (at 50.0 µM) it was 55.2%; in experiment [2] (setting [7]), 4%; in experiment [2] (setting [8]) it was -6%; in experiment [2] (at 50.0 µM), -1.85%. In addition, the growth inhibition in experiment [3] (setting [7]) was 1%; in experiment [3] (setting [8]) it was 1%; in experiment [3] (at 50.0 µM), 16%; in experiment [4] (setting [7]), -18%; in experiment [4] (setting [8]), -72%; in experiment [4] (at 50.0 µM), -2%. In addition, the growth inhibition in experiment [5] (setting [7]) was -14%; in experiment [5] (setting [8]), -19%; in experiment [5] (at 50.0 µM), -9.35%; in experiment [6] (setting [7]), -5%; in experiment [6] (setting [8]), 42%; in experiment [6] (at 50.0 µM) it was 80.2% (active).
As to `COC(=O)/N=C/CCC(O)NC(=O)OC` (configuration not stated), the growth inhibition in experiment [1] (setting [7]) is 1%; in experiment [1] (setting [8]), 1%; in experiment [1] (at 50.0 µM) it was 40.3%; in experiment [2] (setting [7]) it was -20%; in experiment [2] (setting [8]) it was 2%; in experiment [2] (at 50.0 µM), 1.85%. Further, the growth inhibition in experiment [3] (setting [7]) is 2%; in experiment [3] (setting [8]), -2%; in experiment [3] (at 50.0 µM), -3.15%; in experiment [4] (setting [7]), -1%; in experiment [4] (setting [8]), 3%; in experiment [4] (at 50.0 µM), 46.5%. Further, the growth inhibition is -2% in experiment [5] (setting [7]); -3% in experiment [5] (setting [8]); -18.8% in experiment [5] (at 50.0 µM); -9% in experiment [6] (setting [7]); 4% in experiment [6] (setting [8]); 11.7% in experiment [6] (at 50.0 µM).
For the compound `CC(C)(C)c1ccc(C(C)(C)C)cc1`, the growth inhibition in experiment [1] (setting [7]) was 1%; in experiment [1] (setting [8]), 3%; in experiment [1] (at 50.0 µM) it was -10.7%; in experiment [2] (setting [7]) it was -5%; in experiment [2] (setting [8]) it was -4%; in experiment [2] (at 50.0 µM), 6.55%. Moreover, the growth inhibition in experiment [3] (setting [7]) was 1%; in experiment [3] (setting [8]), -9%; in experiment [3] (at 50.0 µM), -20.4%; in experiment [4] (setting [7]) it was 4%; in experiment [4] (setting [8]) it was -7%; in experiment [4] (at 50.0 µM), 50.8%. Moreover, the growth inhibition in experiment [5] (setting [7]) is 5%; in experiment [5] (setting [8]) it was 13%; in experiment [5] (at 50.0 µM) it was 3%; in experiment [6] (setting [7]) it was -2%; in experiment [6] (setting [8]) it was 1%; in experiment [6] (at 50.0 µM), 1.55%.
With `CC1C(=O)C(Br)CC2C1(C)CCC1C2(C)CCC2(C)C3CC(C)(C)CCC3(C)CCC12C` (configuration not stated), the growth inhibition in experiment [1] (setting [7]) is 6%; in experiment [1] (setting [8]), -1%; in experiment [1] (at 50.0 µM) it was 25.7%; in experiment [2] (setting [7]) it was 5%; in experiment [2] (setting [8]) it was 3%; in experiment [2] (at 50.0 µM), 6.25%. Moreover, the growth inhibition in experiment [3] (setting [7]) is 8%; in experiment [3] (setting [8]) it was -13%; in experiment [3] (at 50.0 µM), 4.2%; in experiment [4] (setting [7]) it was 7%; in experiment [4] (setting [8]), 6%; in experiment [4] (at 50.0 µM), 64.5%. Moreover, the growth inhibition in experiment [5] (setting [7]) was 6%; in experiment [5] (setting [8]), 5%; in experiment [5] (at 50.0 µM) it was 85% (active); in experiment [6] (setting [7]), -2%; in experiment [6] (setting [8]), 0%; in experiment [6] (at 50.0 µM), 0.3%.

These data come from PubChem BioAssay (NCI).
